Experimental data as given in PMC13494018.

B1: design_622_fcc41892-afde-4fb9-b6e8-b664fffd6a75_1477_dldesign_0_cycle1_af2pred (protein)
chain: GEAVQTAVDALKLLSEERRRAAALVAADPENAEARAILERLEESFRAVARAAANPATAQEVGEAGIAEAERARERLAALA
B2: design_622_fcc41892-afde-4fb9-b6e8-b664fffd6a75_786_dldesign_0_cycle1_af2pred (protein)
chain: DLLAEALRLAERAVEALREDPEEGRRLLEELAELGRRALAEKGDGLAVLLGLAARRALRLLEEDPEEARDFLERAVAFVRAQS
B3: design_622_fcc41892-afde-4fb9-b6e8-b664fffd6a75_655_dldesign_0_cycle1_af2pred (protein)
chain: SMEAAAREAGKAEAEKVFAEAKAEGLGLGEAAKRIHDIFSKVSKFNPEFGAIARNAALAELQKLALAADA
B4: design_622_fcc41892-afde-4fb9-b6e8-b664fffd6a75_1801_dldesign_0_cycle1_af2pred (protein)
chain: QALLEAASAIVEAAELAAKEVGPAAANALLTEAGKLLATGEAGLKAAVAEIDKVAKQASPEVAKKLLELRDKAAA
B5: design_623_6e2e8b1f-5d9a-4413-9869-27a184816b12_221_dldesign_0_cycle1_af2pred (protein)
chain: EEEEKRAAAKEAAALLEAAADDPATRGELVLQAIALLTRYPELAPYASAATRALALAAQEGVAAGAAALREVAAGVKALAE
B6: design_622_fcc41892-afde-4fb9-b6e8-b664fffd6a75_2129_dldesign_0_cycle1_af2pred (protein)
chain: AAAEAAARAALLAEGLALAHQAATFAAMAEYSPGVAPLAERARARLEAVTAAATPEVAAEIRAAYEASLARVRAALA
B7: design_622_fcc41892-afde-4fb9-b6e8-b664fffd6a75_1399_dldesign_0_cycle1_af2pred (protein)
chain: GAALAAAKGVAEQVKRVAEEAEAADPSLAPIMEEYKRRAEELLKKAQENASDEAKVNEYLAELVELLGEVARLRREALAA
B8: design_622_fcc41892-afde-4fb9-b6e8-b664fffd6a75_2272_dldesign_0_cycle1_af2pred (protein)
chain: DEAKKQLEIATKMAEYALKQAEAALKDGRTAGTVVPAQVKTLKLLAESAEATGLEEAKKKAEEFKKKAKELEKAAEKAK
B9: design_622_fcc41892-afde-4fb9-b6e8-b664fffd6a75_2288_dldesign_0_cycle1_af2pred (protein)
chain: SAEEEVLAKVKELRDKVEAAAADPAKAAEGAALAQEALAFLEENLPVIRAGGQELKDAVHALLRAIARHNAVYN
B10: design_622_fcc41892-afde-4fb9-b6e8-b664fffd6a75_1677_dldesign_0_cycle1_af2pred (protein)
chain: MEELEELKERSEEVKKRAEEAKKKGEELKKKSPKTAVAGNAVIALAKSAKELAEDPEKVEQAEKVLEIAEAIIKAA
B11: design_622_fcc41892-afde-4fb9-b6e8-b664fffd6a75_1948_dldesign_0_cycle1_af2pred (protein)
chain: SEEALLLANQGVALASQGLIAGDDAKVKEGIKKIEEAKKLASPELAKTFDKLKATVEAMAAGTAAARAAAAAAA
B12: design_623_6e2e8b1f-5d9a-4413-9869-27a184816b12_67_dldesign_0_cycle1_af2pred (protein)
chain: SREEELERVEEAIATARDVLAGAELTAAQVSPELAAAALRSAARTAVVLFEGEARRAEDEEARERLRKAAEEARKVAA
B13: design_622_fcc41892-afde-4fb9-b6e8-b664fffd6a75_1277_dldesign_0_cycle1_af2pred (protein)
chain: SEEIIKKAEEIKEKAEKLLKEAAKLTPEQQKAAIKEMSKNLGELTELAKTASPEELKVINEAMNAAAKASVALAAKAA
B14: design_622_fcc41892-afde-4fb9-b6e8-b664fffd6a75_1878_dldesign_0_cycle1_af2pred (protein)
chain: GRQQELNQALGLTLEAAKKASELNKEVLPLVNEAASLIAKAYLTGDKELLKKAIEKLKKAAELASEEVKVLLKKAAEHAKKAIEL
B15: design_622_fcc41892-afde-4fb9-b6e8-b664fffd6a75_877_dldesign_0_cycle1_af2pred (protein)
chain: SEEYRRRAEELERRAREAAEEARRAERAEELRRYAEELRRIANEAMRLAMEAAQAGGDPEVVVRAVEVAVEALRAAGEAYRRAEELE
B16: design_622_fcc41892-afde-4fb9-b6e8-b664fffd6a75_2349_dldesign_0_cycle1_af2pred (protein)
chain: LTEELARETARGQRYAAELIALDPAAQELLEQVRRLSAAALQALLAGDEELAKKLAEEVKRLAEEIKARAEALK
B17: design_622_fcc41892-afde-4fb9-b6e8-b664fffd6a75_1349_dldesign_0_cycle1_af2pred (protein)
chain: AEASQALARRFIDATLAQMLAQIAAASAEEARRIAEAGLKAIEVAAQALPAEERAARVAEARERGAAAIAAKE
B18: design_622_fcc41892-afde-4fb9-b6e8-b664fffd6a75_1873_dldesign_0_cycle1_af2pred (protein)
chain: NALVQAGKIAAQAAVSLAKNAIAHADEMSPEGLQGAIDVATALIEYAEKAAKEDPEVAKLVEEAKKLVAEAKAVLAAR
B19: design_622_fcc41892-afde-4fb9-b6e8-b664fffd6a75_2191_dldesign_0_cycle1_af2pred (protein)
chain: MKEEVEKLKKEAEKLVKEAKAAAEAGDSGKAVSLASEAFKVARELEKLPESKELGKELKAKAHEVLTLAAK
B20: design_622_fcc41892-afde-4fb9-b6e8-b664fffd6a75_667_dldesign_0_cycle1_af2pred (protein)
chain: SAEEAVRKGEELTREAIKLAEEAVKGTPEKAKKAVEEIVKKMAEAIKASPAYGLLIANQARAIYLEAGKEDEAKAVKEGYKKALELAA
B21: design_622_fcc41892-afde-4fb9-b6e8-b664fffd6a75_788_dldesign_0_cycle1_af2pred (protein)
chain: SAAAEQLTLAAVRALSASAVAAEDPASSEQLFAVARDIADAASPETRARGLAIVDAARARAAARRAARAAAA
B22: design_622_fcc41892-afde-4fb9-b6e8-b664fffd6a75_2371_dldesign_0_cycle1_af2pred (protein)
chain: SAAAAESNQELAKQLKAIAQANAKAGDAEAVERVARSAAAAAKAVSEHPEAQKALTEAAKEAQKLAQQVKAA
B23: design_622_fcc41892-afde-4fb9-b6e8-b664fffd6a75_393_dldesign_0_cycle1_af2pred (protein)
chain: AAAEAAAKAAALKAKADAAAAKGEEYYAKGKEYAAKGDVEKASEYYLEAIKYYSEAAKYYAKVDPALADAAMKKAQEATKQMMALAK
B24: design_622_fcc41892-afde-4fb9-b6e8-b664fffd6a75_1089_dldesign_0_cycle1_af2pred (protein)
chain: AATKEEAQKAMVEASEVATELLRKAGEAYKAGDEELAEELRRAANELMRAMVQAAKDPAKGLEAVKKAVERGKELLKRAEEALKKA
B25: design_622_fcc41892-afde-4fb9-b6e8-b664fffd6a75_2329_dldesign_0_cycle1_af2pred (protein)
chain: AALREEAKKRVDAAVAAADAAAAADPLAGAIAYGELAVETARLAAELARADPAAGAEMRAKLVDISQKAIALALAAG
B26: design_622_fcc41892-afde-4fb9-b6e8-b664fffd6a75_281_dldesign_0_cycle1_af2pred (protein)
chain: MKEKEKKLVEEAEKLLKEAKALPATPEGAQQAVQYGQKAAELGKKIKEAGGTKEAAEKAYQYANEAFKIAAQLGAQAA
B27: design_622_fcc41892-afde-4fb9-b6e8-b664fffd6a75_365_dldesign_0_cycle1_af2pred (protein)
chain: AEAAKKNIEIAAKAGEAAVKNLKTMKPEDAKKLYEVVKDLAEYMKEQGKKAPEQAELAKEKAEKIEEEAKKALKEVEEKGKKA
B28: design_622_fcc41892-afde-4fb9-b6e8-b664fffd6a75_876_dldesign_0_cycle1_af2pred (protein)
chain: AEAERLRAGAESVLKMADVAYQAAKASAANPAAVAQAIASMTAAYKNAAELYREAGDEEKAKAALAKGDADVAAAKALAA
B29: design_622_fcc41892-afde-4fb9-b6e8-b664fffd6a75_2361_dldesign_0_cycle1_af2pred (protein)
chain: EQEKKAKELLKKVKELAKKAEETIKAGIAAGLPKEEIVGKGGELVVEAAKKAAELARVGTPEQAAEARKIVAAAIKYLLKVAAA
B30: design_622_fcc41892-afde-4fb9-b6e8-b664fffd6a75_1090_dldesign_0_cycle1_af2pred (protein)
chain: AAALAEATAMQFVRQAKATTDPERKRALARGAALALQSVVSPEEAARKTAEMAEALGAPPEVIAAARALL
B31: design_622_fcc41892-afde-4fb9-b6e8-b664fffd6a75_1828_dldesign_0_cycle1_af2pred (protein)
chain: EAAAREAAARRLAAALEAAEAAAAGPLGPRVAVAAAEVALEVLAAHPRLSPEAVRAAHRLLVLGGRAAGILAA
B32: design_622_fcc41892-afde-4fb9-b6e8-b664fffd6a75_1795_dldesign_0_cycle1_af2pred (protein)
chain: ANAQLAKGYLTAGQVYLQSPDAAYQEQAATAAQAAAAYAEADPAMADLAKQAKALEAEAKAKAAAAKAAA
B33: design_622_fcc41892-afde-4fb9-b6e8-b664fffd6a75_1610_dldesign_0_cycle1_af2pred (protein)
chain: DDAAKLASLREFLAQLVEIAKAGNAEQARVMARNARAAARSVAAAVASAAEALALGAEAEAEILAIAQEKAAAA
B34: design_622_fcc41892-afde-4fb9-b6e8-b664fffd6a75_1048_dldesign_0_cycle1_af2pred (protein)
chain: NPAVERARNVAEYAKQLIDFATANPAVPQALVDAAKAVLEAATKAAKEAEEDPSKAPEVLKRADEALAQANAISAQAAKAATAA
B35: design_622_fcc41892-afde-4fb9-b6e8-b664fffd6a75_572_dldesign_0_cycle1_af2pred (protein)
chain: EEELKKAVEEAKKEAKKAIETATQAIKLAQNYPALQAMAQAVKDAAKKALEKAEKGDLETAKRELQALKANLQMAQLLLESAQAG
B36: design_622_fcc41892-afde-4fb9-b6e8-b664fffd6a75_413_dldesign_0_cycle1_af2pred (protein)
chain: SEKEEASKKLKELEEEGNKAYEKGKAAAAAGDTGAAGAELVKIVKMSSEAYKLSKYIPEEGKKVSDELSAKAVELSKLLTA
B37: design_622_fcc41892-afde-4fb9-b6e8-b664fffd6a75_316_dldesign_0_cycle1_af2pred (protein)
chain: DALKVIEEYTKKALENIEDRELAALYLANMGVKVAQLVGDGSIGALAMKAAAEAYKSSVEEAKKIIKETAEKIKKIVE
B38: design_622_fcc41892-afde-4fb9-b6e8-b664fffd6a75_1097_dldesign_0_cycle1_af2pred (protein)
chain: SASEVAIKGGTALVNGAARAGIERIRRAGGGEADVERVKKIAEEAKKKIKAAKADAAKIGAIASEAVEEIRKLTEEVEKKA

Molecular target: CD276, Q5ZPR3
Sequence (Q5ZPR3 whole entry): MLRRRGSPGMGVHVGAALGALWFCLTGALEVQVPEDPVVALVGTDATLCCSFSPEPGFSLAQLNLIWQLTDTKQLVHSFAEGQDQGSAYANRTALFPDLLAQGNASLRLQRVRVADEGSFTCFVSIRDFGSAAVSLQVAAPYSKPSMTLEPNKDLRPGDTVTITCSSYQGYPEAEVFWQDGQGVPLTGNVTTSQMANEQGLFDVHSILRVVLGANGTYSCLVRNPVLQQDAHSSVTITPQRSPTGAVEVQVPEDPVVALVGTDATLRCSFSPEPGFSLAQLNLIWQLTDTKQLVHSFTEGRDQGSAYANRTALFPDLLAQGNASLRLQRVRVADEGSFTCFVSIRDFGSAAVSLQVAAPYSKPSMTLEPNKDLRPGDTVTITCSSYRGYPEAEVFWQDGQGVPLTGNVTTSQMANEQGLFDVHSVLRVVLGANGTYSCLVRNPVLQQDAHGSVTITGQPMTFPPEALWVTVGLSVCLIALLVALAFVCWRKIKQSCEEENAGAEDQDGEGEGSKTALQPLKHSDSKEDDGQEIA

Binding in a display sort, inactive:
B1 not found, B2 not found, B3 not found, B4 not found, B5 not found, B6 not found, B7 not found, B8 not found, B9 not found, B10 not found, B11 not found, B12 not found, B13 not found, B14 not found, B15 not found, B16 not found, B17 not found, B18 not found, B19 not found, B20 not found, B21 not found, B22 not found, B23 not found, B24 not found, B25 not found, B26 not found, B27 not found, B28 not found, B29 not found, B30 not found, B31 not found, B32 not found, B33 not found, B34 not found, B35 not found, B36 not found, B37 not found, B38 not found
